Assay results published in PubChem BioAssay.
Inconclusive results are not listed. Calls of active or inactive are those of the source.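 The calls were made as follows, unless noted: active = viability at or below 30% in both replicate assays; inconclusive = viability at or below 30% in just one of the two assays; inactive = the rest.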

Columns and labels:
[1] = reducers of endogenous Her2 protein level, primary screen, SKBR3 breast tumor cells, AlphaScreen, ATP viability (AID 461;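 active = Her2 level under about 52% in both replicate screens, with viability over 70% of control, limit read from the data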;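 as to Her2 level: lower value means less Her2 protein in the cells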;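 as to viability: percent of carrier control wells set as 100% viability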); conditions: 18-24 h, measured here: SKBR3 viability, ATP luminescence, at 10 µM
[2] = target: Receptor tyrosine-protein kinase erbB-2 (Homo sapiens) (UniProt P04626); assay: as above; conditions: 18-24 h, at 10 µM, stronger effect = lower value
Sequence of Receptor tyrosine-protein kinase erbB-2 (Homo sapiens) (P04626 whole entry, looked up): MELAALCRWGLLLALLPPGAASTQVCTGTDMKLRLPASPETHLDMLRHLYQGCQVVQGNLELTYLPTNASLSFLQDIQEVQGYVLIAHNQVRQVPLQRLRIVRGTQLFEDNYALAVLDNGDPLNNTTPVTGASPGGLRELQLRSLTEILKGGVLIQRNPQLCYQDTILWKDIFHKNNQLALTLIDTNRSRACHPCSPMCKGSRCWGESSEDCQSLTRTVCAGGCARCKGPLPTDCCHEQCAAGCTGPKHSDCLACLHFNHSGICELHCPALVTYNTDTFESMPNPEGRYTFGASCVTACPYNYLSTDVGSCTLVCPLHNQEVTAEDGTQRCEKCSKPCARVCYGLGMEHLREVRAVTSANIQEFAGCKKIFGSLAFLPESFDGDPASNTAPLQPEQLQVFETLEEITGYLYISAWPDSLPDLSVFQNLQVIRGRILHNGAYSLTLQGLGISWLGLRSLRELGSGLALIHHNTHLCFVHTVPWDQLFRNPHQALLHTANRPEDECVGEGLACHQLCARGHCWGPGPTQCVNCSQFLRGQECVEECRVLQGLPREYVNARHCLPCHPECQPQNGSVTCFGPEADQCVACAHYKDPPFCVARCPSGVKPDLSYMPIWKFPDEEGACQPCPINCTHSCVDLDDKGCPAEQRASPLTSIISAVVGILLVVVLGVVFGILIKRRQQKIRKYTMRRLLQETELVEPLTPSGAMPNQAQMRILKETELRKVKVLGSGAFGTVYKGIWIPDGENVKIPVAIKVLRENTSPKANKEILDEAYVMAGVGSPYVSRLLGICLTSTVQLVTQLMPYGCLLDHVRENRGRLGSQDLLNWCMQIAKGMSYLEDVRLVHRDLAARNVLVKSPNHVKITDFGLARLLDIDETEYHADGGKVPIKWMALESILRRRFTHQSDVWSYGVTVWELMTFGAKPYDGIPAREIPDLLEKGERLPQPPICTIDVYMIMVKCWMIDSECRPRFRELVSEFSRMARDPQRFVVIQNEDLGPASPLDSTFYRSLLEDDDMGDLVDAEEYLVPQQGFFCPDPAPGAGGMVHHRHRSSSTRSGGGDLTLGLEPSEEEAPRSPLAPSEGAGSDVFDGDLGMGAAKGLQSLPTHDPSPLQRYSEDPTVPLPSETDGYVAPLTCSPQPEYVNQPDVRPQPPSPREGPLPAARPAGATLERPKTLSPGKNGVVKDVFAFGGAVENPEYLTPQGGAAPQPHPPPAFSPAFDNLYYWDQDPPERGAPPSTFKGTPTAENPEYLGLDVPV

[3] = SK-BR-3 cell growth inhibitors, pilot screen, 24 h, human (AID 572;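 active = viability at or below 10% of carrier control in both of two separate runs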;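 also: compound exposure lasted between 18 and 24 h rather than exactly 24 h; 100% = carrier-treated control wells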); conditions: SK-BR-3 viability, CellTiter-Glo luminescence, at 10 µM, stronger effect = lower value
[4] = HUVEC growth inhibition – cell-based, human, primary screen (AID 575); conditions: HUVEC proliferation, CellTiter-Glo luminescence, 72 h; at 10 µM; stronger effect = lower value;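 also: 100% = median of untreated cell wells with 0.1% DMSO on each plate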
[5] = growth inhibitors of H69AR lung tumor, primary screen, human, duplicate replicates (AID 580;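 active = viability at or under a set limit in both replicates, limit being median viability minus 3 SD, cut at about 48% in these data, passing the limit was not always enough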;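 also: 100% = mean luminescence of untreated wells and 0% = no signal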); conditions: H69AR lung tumor cells viability, ATP luminescence, 72 h; at 10 µM; stronger effect = lower value
[6] = reversal of MRP1-mediated doxorubicin resistance, pilot screen, H69AR cells, doxorubicin co-treatment (AID 601;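 active = viability loss from added drug above about 55%, and viability with drug at most 40%, in both replicates, limit read from the data, passing the limit was not always enough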); conditions: CellTiter-Glo, 72 h, at 10 µM; for differential viability (reversal): stronger effect = higher value
[7] = viability gain of MRP-1-high H69AR cells under doxorubicin, pilot screen, MRP-1 activator project, CellTiter-Glo, duplicate (AID 807;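 active = viability increase at or above a cutoff of the median across tested compounds plus 3 SD, cut at about 8.5% in these data, passing the limit was not always enough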;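 also: compound pretreatment 18-22 h then 72 h combined with doxorubicin; 0% = doxorubicin alone and 100% = vehicle without doxorubicin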); conditions: H69AR viability with doxorubicin, CellTiter-Glo luminescence; at 10 µM; stronger effect = higher value
[8] = growth suppression of beta-catenin knockout HCT116, pilot screen, human colon tumor cells (AID 823;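 active = cell viability at or below a set limit in both duplicate runs, the limit being the all-compound median minus 4 SD, cut at about 23% in these data, passing the limit was not always enough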;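 also: 0% = wells killed by 20 µM Hyamine and 100% = untreated DMSO cell wells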); conditions: CellTiter-Glo, 60 h, at 10 µM, stronger effect = lower value
[9] = growth suppression of PTEN-deleted HCT116, pilot screen, cell-based, HCT116 clonal line, CellTiter-Glo (AID 824;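 active = viability at or below 27.92% in each of two runs, the all-compound median minus 4 SD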;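 also: 0% = 20 µM Hyamine control and 100% = vehicle cell control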); conditions: 60 h, at 10 µM, stronger effect = lower value
[10] = inhibitors of the yeast RAM network, pilot screen, dse1pr::URA3 reporter, 5-FOA selection (AID 869;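 active = inhibition over a set limit, the all-compound mean plus 3 SD, in both replicate runs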;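 also: 0% = DMSO wells with no growth and 100% = 10 µM 1-NA-PP1 with full growth; RAM network block rescues cells from 5-FOA so hits raise OD615 growth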); conditions: S. cerevisiae dse1pr::URA3 5-FOA growth, OD615, 2 d; at 10 µM; stronger effect = higher value; strain carries analog-sensitive mutant Cbk1 kinase
[11] = RAM signaling pathway blockade in yeast – S. cerevisiae, Pdr1DBD-CYC8 efflux-inhibited sensitized strain, primary screen (AID 1298;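 active = RAM network inhibition above 8.4% in each of two replicates, 3 SD over the compound average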;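 also: 0% = DMSO untreated cells without growth and 100% = 10 µM 1-NA-PP1 full growth; higher means more yeast growth rescued from 5-FOA killing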); conditions: S. cerevisiae cbk1-as DSE1-URA3 strain, 5-FOA growth OD615, 2 d; at 50 µM; stronger effect = higher value
[12] = Restrictive medium S. cerevisiae growth inhibition, OD615, pilot screen of yeast lifespan reduction project, restrictive growth control (AID 706;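 active = growth inhibition above a set limit, 3 SD over mean compound inhibition, in both replicates, cut at about 43% in these data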;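 also: modified DeaD lifespan yeast strain shifted to restrictive glucose medium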); conditions: OD615, 48 h, at 10 µM, stronger effect = higher value
[13] = H69AR cells + 2 uM doxorubicin, measured here: viability with 2 uM doxorubicin, stronger effect = lower value
[14] = H69AR cells, compound alone cytotoxicity

Row | SMILES | viability [1] [%] | Her2 level [2] | viability [3] | viability [4] | viability [5] | differential viability (reversal) ([6]; H69AR cells + 2 uM doxorubicin) | viability [6, 13] [%] | viability [6, 14] [%] | viability increase [7] | viability [8] | viability [9] | inhibition [10] | RAM network inhibition [11] | growth inhibition [12]
1 | Cn1cc(NC(=O)c2cc(NC(=O)c3cc(NC=O)cn3C)cn2C)cc1C(=O)NCCC(=N)N | 96 | 87.5% (inactive) | 96% (inactive) | 90.6% (inactive) | 83.1% (inactive) | -13.2% (inactive) | 96.3 | 83.1 |  |  |  |  |  | 
2 | COc1ccc2cc(C(=O)Nc3c(C)n(C)n(-c4ccccc4)c3=O)sc(=O)c2c1OC |  |  |  |  |  |  |  |  | -1.5% (inactive) | 97.7% (inactive) | 92.6% (inactive) | 2.33% (inactive) | 0.16% (inactive) | 
3 | Cc1nnc(SCC2=C(C(=O)O)N3C(=O)[C@@H](NC(=O)Cn4cnnn4)[C@H]3SC2)s1 | 88.5 | 99.5% (inactive) | 88.5% (inactive) | 105% (inactive) | 101% (inactive) | 1.93% (inactive) | 98.7 | 101 |  |  |  |  |  | 
4 | Cc1ncc([N+](=O)[O-])n1CCO | 99.5 | 108% (inactive) | 99.5% (inactive) | 103% (inactive) | 105% (inactive) | 8.66% (inactive) | 96.7 | 105 |  |  |  |  |  | 
5 | CN(C)CCCN1c2ccccc2CCc2ccccc21 | 105 | 104% (inactive) | 105% (inactive) | 81% (inactive) | 77.7% (inactive) | 4.16% (inactive) | 73.5 | 77.7 |  |  |  |  |  | 
6 | C[C@@H]1C[C@H]2[C@@H]3C[C@H](F)C4=CC(=O)C=C[C@]4(C)[C@@]3(F)[C@@H](O)C[C@]2(C)[C@@]1(O)C(=O)CO | 74 | 118% (inactive) | 74% (inactive) | 113% (inactive) | 92.7% (inactive) | -3.78% (inactive) | 96.5 | 92.7 |  |  |  |  |  | 
7 | c1ccc2[nH]c(-c3cscn3)nc2c1 | 106 | 104% (inactive) | 106% (inactive) | 91.1% (inactive) | 97.9% (inactive) | -4.19% (inactive) | 102 | 97.9 |  |  |  |  |  | 
8 | CC(Sc1nc2ccccc2s1)C(=O)N1CCOCC1 (stereo unspecified) |  |  |  |  |  |  |  |  | -3.03% (inactive) | 95.9% (inactive) |  | 1.84% (inactive) | 6.03% (inactive) | 2.68% (inactive)
9 | Cn1c([N+](=O)[O-])cnc1COC(N)=O | 108 | 105% (inactive) | 108% (inactive) | 102% (inactive) | 102% (inactive) | 16.2% (inactive) | 85.7 | 102 |  |  |  |  |  | 
